# Screens from PubChem.
# PDI inh – inhibitors of human protein disulfide isomerase; 350,000 tested, 0.052% active; inhibition, % at 10 µM; PDI insulin aggregation turbidity, A650, 90 min; AID 588391;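 active = mean inhibition across replicates of 30% or more, whatever share of single replicates reach that level; inconclusive = mean inhibition below 30% while every single replicate reaches 30%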
# SIRT5 block – inhibitors of human sirtuin-5 desuccinylase; Q9NXA8; Purified SirT5, succinyl-peptide AMC, trypsin-coupled fluorescence; inhibition, % at 15 µM; 330,000 tested, 1.1% active; in the data active = inhibition above about 15%; inconclusive = no clear call, values can overlap the other calls
# Target sequence (Q9NXA8 whole entry, looked up): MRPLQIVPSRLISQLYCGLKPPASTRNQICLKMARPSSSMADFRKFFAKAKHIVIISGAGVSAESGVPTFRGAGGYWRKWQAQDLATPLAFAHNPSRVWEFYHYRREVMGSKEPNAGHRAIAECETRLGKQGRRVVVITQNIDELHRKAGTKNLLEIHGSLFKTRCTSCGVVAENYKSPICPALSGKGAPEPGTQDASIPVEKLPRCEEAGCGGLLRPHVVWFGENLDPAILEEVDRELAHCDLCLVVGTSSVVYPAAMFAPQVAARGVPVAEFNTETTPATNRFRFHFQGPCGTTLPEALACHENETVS
# DENV2 CPE rescue – protects cells from dengue virus 2 cytopathic effect; DENV2-infected cells, cytopathic effect rescue, plate reader; CPE inhibition, % at 9.99 µM; 350,000 tested, 1.7% active; in the data active = CPE inhibition above about 20%, passing the limit was not always enough; inconclusive = no clear call, values can overlap the other calls; tested in BHK-21 cells;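 note: 0% = median of neutral control wells and 100% = median of positive control wells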
# ERp5 block – blocks human ERp5 reductase activity on insulin; 350,000 tested, 0.05% active; AID 651711; inhibition, % at 9.99 µM; ERp5 insulin aggregation, absorbance 650 nm, 90 min; Q15084;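 active = mean replicate inhibition above about 25%, with every replicate also reaching it, limit read from the data, passing the limit was not always enough; inconclusive = only one of those two criteria met; inactive = neither criterion met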
# Rtt109 HAT inh – blocks Candida albicans Rtt109/Vps75 acetyltransferase activity; Q5AAJ8; purified Rtt109/Vps75, ThioGlo CoA-SH fluorescence, 4 h; inhibition, % at 34.9 µM; 330,000 tested, 0.16% active;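 active = inhibition of at least 50% in every replicate; inconclusive = best replicate reaches 50% inhibition but some replicates fall short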
# The depositor's hits bear a star; ? = inconclusive; nt = not tested or not shown; ! = not confirmed by another sample. Rows were chosen to be rich in hits. Some 2.3% of all compounds tested hit in one or more screens of this group.
SMILES,PDI inh,SIRT5 block,DENV2 CPE rescue,ERp5 block,Rtt109 HAT inh
C[C@@H]1CCCCO[C@@H](CN(C)S(=O)(=O)c2ccc(F)cc2)[C@@H](C)CN([C@@H](C)CO)C(=O)c2cc(NS(=O)(=O)c3ccccc3)ccc2O1,nt,16*,2,-2,nt
CC(C)CN(C(=O)CSc1nnc(-c2cccs2)n1N)c1c(N)n(Cc2ccccc2)c(=O)[nH]c1=O,5,2,-2,-3,-26
CCOC(=O)C1=C(C)N=c2s/c(=C\c3ccc(OCC(=O)O)cc3)c(=O)n2C1c1ccc(OC(C)C)cc1 (stereo not given),3,nt,nt,nt,?
CCOc1ccc(/C=C2\SC(=S)N(CCC(=O)Nc3cccc(C(=O)O)c3)C2=O)cc1,-7,1,32*,-3,1
C[C@H](CO)N1C[C@H](C)[C@H](CN(C)C(=O)Nc2ccc3c(c2)OCO3)Oc2ccc(NC(=O)Nc3cccc4ccccc34)cc2C1=O,nt,14,13,2,nt
Cc1noc(C)c1NC(=O)Nc1ccc2c(c1)C(=O)N([C@@H](C)CO)C[C@@H](C)[C@@H](CN(C)C(=O)Nc1ccc(C(F)(F)F)cc1)OCCCC[C@@H](C)O2,nt,11,-8,-6,nt
COc1ccc(CN(C)C[C@H]2Oc3ccc(NC(=O)Nc4ccccc4)cc3CC(=O)N([C@@H](C)CO)C[C@@H]2C)cc1,nt,1,2,-6,nt
CCCC(=O)Nc1ccc(C(=O)NNC(=O)c2cccs2)cc1,4,-3,9,-2,3
COc1cccc(NC(=O)N(C)C[C@H]2OCc3cn(nn3)CCCC(=O)N([C@H](C)CO)C[C@@H]2C)c1,nt,-1,-1,-2,nt
C[C@H](CO)N1C[C@H](C)[C@H](CN(C)S(=O)(=O)c2ccccc2)OCc2cnnn2CCCC1=O,-1,-2,28*!,-3,nt
O=C(CC(C(=O)O)c1ccc(Cl)cc1)c1ccc(Br)cc1 (stereo not given),4,17*,0,2,5
COc1cc(/C=C(/C#N)C(=O)Nc2cc(C(F)(F)F)ccc2Cl)ccc1OCC(=O)Nc1cccc(C(F)(F)F)c1,-6,16*,2,1,7
C[C@@H]1CCCCO[C@H](CN(C)S(=O)(=O)c2cccs2)[C@@H](C)CN([C@@H](C)CO)C(=O)c2cc(NC(=O)Nc3ccc(F)cc3)ccc2O1,nt,3,-9,3,nt
CCNC(=O)C[C@H]1CC[C@@H]2[C@@H](COc3ccc(NC(C)=O)cc3C(=O)N2C)O1,nt,-1,-10,-2,nt
COc1ccc(CN(C)C[C@@H]2Oc3ccc(NC(=O)C4CCCCC4)cc3C(=O)N([C@@H](C)CO)C[C@@H]2C)cc1,nt,-4,38*,-1,nt
CCCC#Cc1ccc([C@H]2[C@H](CO)N3CCCCN(CC4CCOCC4)C[C@@H]23)cc1,nt,5,56*,-4,nt
COc1ccc(Nc2cc(C)nc3ccccc23)cc1,-3,18*,nt,3,13
Cc1cccc(N2C(=O)N3[C@H](c4ccc(Br)cc4)[C@@H]4C(=O)N(C(C)(C)C)C(=O)[C@@H]4[C@]3(C)C2=O)c1,-2,-1,26*,0,-9
C[C@H](CO)N1C[C@H](C)[C@@H](CN(C)CC2CCCCC2)Oc2c(NC(=O)CCCCCC(=O)Nc3ccccc3N)cccc2C1=O,nt,19*,8,-1,nt
C[C@H](CO)N1C[C@H](C)[C@@H](CN(C)Cc2ccc(-c3ccccc3)cc2)Oc2c(NC(=O)C3CC3)cccc2C1=O,nt,0,-3,0,nt
CNC[C@@H]1Oc2c(NS(=O)(=O)c3ccc(OC)cc3)cccc2C(=O)N([C@H](C)CO)C[C@H]1C,nt,4,-3,2,nt
COCCCN1C(=O)[C@@]2(Cc3ccccc31)c1ccccc1C(=O)N(Cc1ccccc1)[C@H]2c1ccc(CO)cc1,nt,-3,23*,1,nt
O=C(NC[C@@H]1N[C@@H](CO)[C@H]1c1ccc(C2=CCCCC2)cc1)c1ccc(F)cc1,nt,1,52*,0,nt
NC(=S)N=Nc1c(O)n(Cc2ccccc2)c2ccccc12,15,6,63*,2,-14
CC1(C(=O)NCc2cccs2)Cc2c(-c3cccc(C(F)(F)F)c3)ccnc2O1 (stereo not given),-52,1,27*,1,nt
C[C@@H]1CN([C@@H](C)CO)C(=O)c2cc(C#Cc3ccccc3F)cnc2O[C@H]1CN(C)C(=O)Cc1ccccc1,nt,-2,?,-2,nt
COc1ccccc1CNc1ncccc1[N+](=O)[O-],-1,16*,3,0,4
O=C(CSc1nnc(-c2ccncc2)o1)Nc1cc(Cl)ccc1C(=O)O,0,nt,39*,5,-11
